Results published in PubChem BioAssay (NCATS).
Active and inactive are the calls of the source. Calls follow the shape of the dose curve; as a rule, active = well fitted curve in the direction sought with a large enough effect; inconclusive = small, poorly fitted or top-dose-only effect, or another doubt; inactive = no such curve, though single readings can be large; an effect the other way counts as inactive or inconclusive.

What was measured:
[1] = target: Alpha-galactosidase (Coffea arabica) (UniProt Q42656); assay: Counterscreen for Glucocerebrosidase Inhibitors: qHTS Assay for Coffee Bean alpha-Galactosidase at pH 4.5 (AID 957); also: series mostly up to about 77 µM
Chain of Alpha-galactosidase (Coffea arabica) (Q42656 whole entry, looked up): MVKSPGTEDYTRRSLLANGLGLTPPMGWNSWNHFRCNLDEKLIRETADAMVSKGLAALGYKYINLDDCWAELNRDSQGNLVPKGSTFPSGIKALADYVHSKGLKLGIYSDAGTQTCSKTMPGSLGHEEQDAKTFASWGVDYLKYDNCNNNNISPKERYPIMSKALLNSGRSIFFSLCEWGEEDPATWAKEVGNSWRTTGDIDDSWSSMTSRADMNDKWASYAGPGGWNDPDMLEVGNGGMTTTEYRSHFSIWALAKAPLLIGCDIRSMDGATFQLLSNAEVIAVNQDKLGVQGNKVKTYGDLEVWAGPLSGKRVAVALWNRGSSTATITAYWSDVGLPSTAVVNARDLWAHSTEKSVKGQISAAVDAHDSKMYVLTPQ
Outline: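 AC50 values derive from Hill-equation modeling of concentration-response data, normalized to no-enzyme and full-activity controls. The pH 4.5 citrate assay used 2 nM coffee bean enzyme and 80 uM fluorogenic substrate for 20 min.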

[2] = target: Alpha-galactosidase (Coffea arabica) (UniProt Q42656); assay: Counterscreen for Glucocerebrosidase Inhibitors: qHTS Assay for Coffee Bean alpha-Galactosidase at pH 5.9 (AID 998)
Outline: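 Green coffee bean enzyme (2 nM) with 4-methylumbelliferyl alpha-D-galactopyranoside (80 uM) in 50 mM citric acid, 0.005% Tween-20, pH 5.9, 20 min at room temperature; compounds 0.7 nM–77 uM. Stopped at pH 10, fluorescence Ex365/Em440; Hill-fit AC50.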

CC(=O)O[C@@H](C)C[N+](C)(C)C was tested, and the outcome [1] was “inactive” and the outcome [2] was “inactive”.
CNC(=O)[C@@H]1O[C@@H](n2cnc3c(NCc4cccc(I)c4)ncnc32)[C@H](O)[C@@H]1O was tested, and the outcome [1] was “inactive” and the outcome [2] was “inactive”.
With C[C@@H](CN(C)C)CN1c2ccccc2CCc2ccccc21 the outcome [1] was “inactive”.
For CC(C)(C)NC[C@H](O)c1ccc(O)c(CO)c1, the outcome [1] was “inactive” and the outcome [2] was “inactive”.
For CC(=O)OCC1=C(C(=O)O)N2C(=O)[C@@H](NC(=O)CSc3ccncc3)[C@@H]2SC1, the outcome [1] was “inactive” and the outcome [2] was “inactive”.
CC1=C(\C=C/C(C)=C/C=C\C(C)=C\C(=O)O)C(C)(C)CCC1 was tested, and the outcome [1] was “inactive” and the outcome [2] was “inactive”.
COc1ccc(CCNC[C@H](O)c2ccc(O)cc2)cc1OC was tested, and the outcome [1] was “inactive” and the outcome [2] was “inactive”.
In the case of Oc1ccc([C@@H]2CNCCc3c2cc(O)c(O)c3Cl)cc1, the outcome [1] is reported as “inactive” and the outcome [2] is reported as “inactive”.
In the case of N.N.N.N.N.N.N.N.N.N.N.N.N.N.O.O.[Ru].[Ru].[Ru], the outcome [1] is reported as “inactive” and the outcome [2] is reported as “inactive”.
With C[C@@H](C[N+](C)(C)C)OC(N)=O the outcome [1] was “inactive” and the outcome [2] was “inactive”.
N[C@H](CCCC(=O)O)C(=O)O was tested, and the outcome [1] was “inactive” and the outcome [2] was “inactive”.
For NCCCCNS(=O)(=O)c1cccc2c(Cl)cccc12, the outcome [1] was “inactive” and the outcome [2] was “inactive”.
With COC(=O)C1=C(C)NC(C)=C([N+](=O)[O-])[C@H]1c1ccccc1C(F)(F)F the outcome [1] was “inactive” and the outcome [2] was “inactive”.
O=C(O)/C=C\c1cnc[nH]1 was tested, and the outcome [1] was “inactive”.
C[C@H](N)C(=O)OC(C)(C)Cc1ccc(Cl)cc1 was tested, and the outcome [1] was “inactive” and the outcome [2] was “inactive”.
In the case of OCCN1CCN(CC/C=C2\c3ccccc3Sc3ccc(C(F)(F)F)cc32)CC1, the outcome [1] is reported as “inactive”.
In the case of COc1cc2c(cc1OC)[C@H](c1ccccc1)CN(C)CC2, the outcome [1] is reported as “inactive” and the outcome [2] is reported as “inactive”.
With CC(=O)N[C@@H](C(=O)O)C(C)(C)SN=O the outcome [1] was “inactive” and the outcome [2] was “inactive”.
With CC(C)C[C@H](NC(=O)[C@@H]1O[C@H]1C(=O)O)C(=O)NCCCCN=C(N)N the outcome [1] was “inactive” and the outcome [2] was “inactive”.
In the case of CC[C@]1(O)C[C@H]2CN(CCc3c([nH]c4ccccc34)[C@](C(=O)OC)(c3cc4c(cc3OC)N(C=O)[C@H]3[C@@](O)(C(=O)OC)[C@H](OC(C)=O)[C@@]5(CC)C=CCN6CC[C@]43[C@H]65)C2)C1, the outcome [1] is reported as “inactive” and the outcome [2] is reported as “inactive”.
In the case of COCCc1ccc(OC[C@H](O)CNC(C)C)cc1, the outcome [1] is reported as “inactive” and the outcome [2] is reported as “inactive”.
In the case of c1ccc([C@@H]2CN3CCSC3=N2)cc1, the outcome [1] is reported as “inactive” and the outcome [2] is reported as “inactive”.
For O=C(O)CCCC[C@H]1CCSS1, the outcome [1] was “inactive”.
OC[C@@H]1O[C@@H](n2cnc3c(NC4CCCC4)ncnc32)[C@@H](O)[C@H]1O was tested, and the outcome [1] was “inactive”.
CN(C)CCO[C@](C)(c1ccccc1)c1ccccn1 was tested, and the outcome [1] was “inactive” and the outcome [2] was “inactive”.
With CC(C)(C)c1onc(OCP(=O)(O)O)c1C[C@@H](N)C(=O)O the outcome [1] was “inactive” and the outcome [2] was “inactive”.
In the case of N[C@H](Cc1ccc(F)cc1)C(=O)O, the outcome [1] is reported as “inactive”.
Nc1ncnc2c1nc(Sc1ccc(Cl)cc1)n2[C@@H]1O[C@H]2COP(=O)(O)O[C@@H]2[C@H]1O was tested, and the outcome [1] was “inactive” and the outcome [2] was “inactive”.
In the case of C[C@@H]1O[C@@H](n2cc(F)c(=O)[nH]c2=O)[C@H](O)[C@@H]1O, the outcome [1] is reported as “inactive” and the outcome [2] is reported as “inactive”.
With O=C(c1ccccc1)c1ccc2n1CC[C@H]2C(=O)O the outcome [1] was “inactive” and the outcome [2] was “inactive”.
With Nc1nc2c(nc(Br)n2[C@@H]2O[C@H]3COP(=O)(O)O[C@@H]3[C@H]2O)c(=O)[nH]1 the outcome [1] was “inactive” and the outcome [2] was “inactive”.
In the case of C[C@@H]1CNCCN1S(=O)(=O)c1cccc2cnccc12, the outcome [1] is reported as “inactive” and the outcome [2] is reported as “inactive”.
For Cc1ccc(/C(=C/CN2CCCC2)c2ccccn2)cc1, the outcome [1] was “inactive” and the outcome [2] was “inactive”.
CC(=O)OCC1=C(C(=O)O)N2C(=O)[C@@H](NC(=O)Cc3cccs3)[C@@H]2SC1 was tested, and the outcome [1] was “inactive” and the outcome [2] was “inactive”.
CCCCCC[C@@H]([C@H](C)O)n1cnc2c(N)ncnc21 was tested, and the outcome [1] was “inactive” and the outcome [2] was “inactive”.
In the case of CCOC(=O)[C@@]12C[C@@H]1/C(=N/O)c1ccccc1O2, the outcome [1] is reported as “inactive” and the outcome [2] is reported as “inactive”.
For Cc1c(C)c2c(c(C)c1O)CC[C@@](C)(CN1CCN(c3cc(N4CCCC4)nc(N4CCCC4)n3)CC1)O2, the outcome [1] was “inactive” and the outcome [2] was “inactive”.
With CN1[C@@H]2CC[C@H]1CC(NC(=O)c1nn(C)c3ccccc13)C2 (stereo partly specified) the outcome [1] was “inactive” and the outcome [2] was “inactive”.
With OC[C@@H]1O[C@@H](n2cnc3c(NC4CCCCC4)ncnc32)[C@@H](O)[C@H]1O the outcome [1] was “inactive” and the outcome [2] was “inactive”.
For C[C@@H](CCc1ccc(O)cc1)NCCc1ccc(O)c(O)c1, the outcome [1] was “inactive” and the outcome [2] was “inactive”.
With CCCCCCCCCCCCCCCCCCOC[C@@H](COP(=O)([O-])OCC[N+](C)(C)C)OC the outcome [1] was “inactive” and the outcome [2] was “inactive”.
With CC(C)(C)NC[C@H](O)COc1cccc2[nH]c(=O)[nH]c12 the outcome [1] was “inactive” and the outcome [2] was “inactive”.
Nc1nc(Cl)nc2c1ncn2[C@@H]1O[C@@H](COP(=O)(O)OP(=O)(O)OP(=O)(O)O)[C@@H](O)[C@H]1O was tested, and the outcome [1] was “inactive” and the outcome [2] was “inactive”.
With CCn1cc(C(=O)O)c(=O)c2cc(F)c(N3CCN[C@@H](C)C3)c(F)c21 the outcome [1] was “inactive” and the outcome [2] was “inactive”.
With COc1cc([C@@H](O)CO)ccc1OS(=O)(=O)O the outcome [1] was “inactive” and the outcome [2] was “inactive”.
With Cc1cccc([C@@H]2CN(C)CCc3c2cc(O)c(O)c3Cl)c1 the outcome [1] was “inactive” and the outcome [2] was “inactive”.
For COc1cccc2c1[C@@H]1CN(CCCCn3c(=O)[nH]c4c(sc5ncc(-c6ccccc6)nc54)c3=O)C[C@H]1CO2, the outcome [1] was “inactive” and the outcome [2] was “inactive”.
In the case of Cn1c(=O)c2c(nc(/C=C\c3cccc(Cl)c3)n2C)n(C)c1=O, the outcome [1] is reported as “inactive” and the outcome [2] is reported as “inactive”.
COc1cc2nc(N3CCN(C(=O)[C@H]4COc5ccccc5O4)CC3)nc(N)c2cc1OC was tested, and the outcome [1] was “inactive” and the outcome [2] was “inactive”.
In the case of CSc1ccc2c(c1)[C@H](N1CCN(C)CC1)Cc1ccccc1S2, the outcome [1] is reported as “inactive” and the outcome [2] is reported as “inactive”.
CCn1ccnc1C[C@@H]1COc2ccccc2O1 was tested, and the outcome [1] was “inactive” and the outcome [2] was “inactive”.
CSc1nc(N)c2ncn([C@@H]3O[C@@H](COP(=O)(O)OP(=O)(O)O)[C@@H](O)[C@H]3O)c2n1 was tested, and the outcome [1] was “inactive” and the outcome [2] was “inactive”.
In the case of Nc1ncnc2c1ncn2[C@@H]1O[C@@H](CO)[C@H](O)[C@@H]1O, the outcome [1] is reported as “inactive” and the outcome [2] is reported as “inactive”.
With CCCN[C@@H](C)C(=O)Nc1ccccc1C the outcome [1] was “inactive” and the outcome [2] was “inactive”.
In the case of N[C@@H]1C=CC=C(C(=O)O)C1, the outcome [1] is reported as “inactive” and the outcome [2] is reported as “inactive”.
In the case of NCCC[C@@](N)(C(=O)O)C(F)F, the outcome [1] is reported as “inactive” and the outcome [2] is reported as “inactive”.
O=C(O)[C@H]1C[C@H](C(=O)O)N1 was tested, and the outcome [1] was “inactive” and the outcome [2] was “inactive”.
CC(C)(C)c1ccc(S(=O)(=O)/C=C\C#N)cc1 was tested, and the outcome [1] was “inactive” and the outcome [2] was “inactive”.
With CO[C@]1(NC(=O)CSCC#N)C(=O)N2C(C(=O)O)=C(CSc3nnnn3C)CS[C@H]21 the outcome [1] was “inactive” and the outcome [2] was “inactive”.
CCN(CC)CC#CCOC(=O)[C@@](O)(c1ccccc1)C1CCCCC1 was tested, and the outcome [1] was “inactive” and the outcome [2] was “inactive”.
With CC(C)NC[C@@H](O)COc1ccc(CCOCC2CC2)cc1 the outcome [1] was “inactive” and the outcome [2] was “inactive”.
